Compound activity deposited in PubChem by several laboratories.
sEH act: soluble epoxide hydrolase (human) activation; activation, % at 2 µM; 0.04% of 91,000 active; P34913; AID 717; purified human sEH enzymatic activity, activator screen; in the data active = activation above about 37%
LYP act: activators of human LYP (PTPN22) phosphatase | 0.11% of 96,000 active | recombinant LYP, DiFMUP fluorescence; 0 = plate median, 100 = signal doubled | activation, % at 2 µM;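 active = activation at 2 µM above a set limit, the mean plus 5 SD, cut at about 37% in these data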
Target sequence (Q9Y2R2 whole entry, looked up): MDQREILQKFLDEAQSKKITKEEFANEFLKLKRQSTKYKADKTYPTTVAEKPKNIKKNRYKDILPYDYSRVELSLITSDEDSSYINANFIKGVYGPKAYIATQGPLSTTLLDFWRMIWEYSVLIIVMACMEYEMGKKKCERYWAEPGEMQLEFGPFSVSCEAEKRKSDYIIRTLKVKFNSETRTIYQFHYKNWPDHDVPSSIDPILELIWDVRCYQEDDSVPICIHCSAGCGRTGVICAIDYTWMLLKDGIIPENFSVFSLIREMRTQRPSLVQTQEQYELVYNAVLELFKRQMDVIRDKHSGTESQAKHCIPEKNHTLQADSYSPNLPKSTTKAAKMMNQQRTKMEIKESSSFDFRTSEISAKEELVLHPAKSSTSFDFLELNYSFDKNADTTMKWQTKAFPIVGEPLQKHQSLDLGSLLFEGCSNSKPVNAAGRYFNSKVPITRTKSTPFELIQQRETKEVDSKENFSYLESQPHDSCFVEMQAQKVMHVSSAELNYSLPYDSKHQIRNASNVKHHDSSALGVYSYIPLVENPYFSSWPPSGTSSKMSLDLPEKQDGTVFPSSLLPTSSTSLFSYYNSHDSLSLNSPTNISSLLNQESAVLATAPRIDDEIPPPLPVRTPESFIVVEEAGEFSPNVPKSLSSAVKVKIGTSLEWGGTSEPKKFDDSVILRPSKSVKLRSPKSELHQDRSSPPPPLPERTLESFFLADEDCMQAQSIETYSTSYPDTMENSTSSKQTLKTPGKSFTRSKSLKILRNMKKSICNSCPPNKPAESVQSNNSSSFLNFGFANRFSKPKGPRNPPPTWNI
LYP inh 2: inhibitors of human LYP (PTPN22) phosphatase | Q9Y2R2 | recombinant LYP catalytic domain, DiFMUP fluorescence | inhibition, % at 2 µM | 0.21% of 96,000 active;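 active = inhibition at 2 µM at or above a set limit, the screen mean plus 3 SD, cut at about 24% in these data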;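 also: 0% = DMSO with enzyme and 100% = enzyme fully blocked by orthovanadate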
Measles CPE: protection of cells from measles virus; 1.5% of 140,000 active; protection (pct of control), % at 4 µM; Measles virus-infected cells, CPE protection, absorbance; in the data active = protection mostly above about 24%, no sharp cut-off; inactive = mostly below about 26%
sEH inh: inhibitors of human soluble epoxide hydrolase | recombinant human sEH enzymatic activity assay | AID 707 | P34913 | inhibition, % at 2 µM | 0.34% of 91,000 active; in the data active = inhibition above about 80%
Numbers without * were called inactive. Sampled rows, rich in hits. Any-hit rate of the full collection: about 1.7%.

Screening COc1ccc2[nH]c(=O)c(CN(C(=O)c3ccccn3)C3CCCCC3)cc2c1 returned sEH act 9, LYP act -4, LYP inh 2 4, Measles CPE 5 and sEH inh -11.
CCOC(=O)/C(C#N)=C1/C=CN(C)C(C)=N1 was read as sEH act -6, LYP act -13, LYP inh 2 12, Measles CPE 29* and sEH inh 7.
For CCCCOc1ccc(C(=O)NCC2(c3ccc(OC)cc3)CCOCC2)cc1 the results were Measles CPE 17.
COc1cccc(CNC(=O)c2cc3oc4ccccc4c3n2C)c1OC was read as sEH act -47, LYP act 4, LYP inh 2 -4, Measles CPE 72* and sEH inh 47.
For CN1CCN(S(=O)(=O)c2cccc(S(=O)(=O)c3cccc(S(=O)(=O)N4CCN(C)CC4)c3)c2)CC1 the results were sEH act -2, LYP act -5, LYP inh 2 7, Measles CPE 4 and sEH inh 0.
Screening CCSc1c(C(=O)NC)ccc2c1C(=O)c1ccccc1C2=O returned sEH act 18, LYP act -6, LYP inh 2 8, Measles CPE 5 and sEH inh -14.
CCOC(=O)c1nn(-c2ccc(C)cc2)c(C)c1C(C)=O was read as sEH act -6, LYP act 9, LYP inh 2 -6, Measles CPE 25 and sEH inh 8.
CCOc1ccccc1CNC(=O)c1cc2oc3ccccc3c2n1CC was read as sEH act -2, LYP act 19, LYP inh 2 -19, Measles CPE 35* and sEH inh 2.
Screening Cc1ccc(CSCCNC(=O)CCSc2ccccc2)cc1 returned sEH act -65, LYP act -4, LYP inh 2 6, Measles CPE 9 and sEH inh 66.
For CCOC(=O)c1[nH]c2ccc(OC)cc2c1NC(=S)N1CCN(c2cccc(Cl)c2)CC1 the results were Measles CPE 10.
O=C1c2ccccc2CN1CCSC(=S)N1CCOCC1 was read as Measles CPE 9.
`O=C(/C=C/c1ccccc1)NC(NC(=S)Nc1cccc(O)c1)C(Cl)(Cl)Cl` (stereo unspecified) gave Measles CPE 13.
`Cc1cc(C(=O)CSc2nc3ccccc3[nH]2)c(C)n1CC1CCCO1` (stereo unspecified) gave LYP act -1, LYP inh 2 -2 and Measles CPE 39*.
CCOc1ccc(-n2nc3c(-n4ncc(C#N)c4N)nnc(C)c3c2C)cc1 was read as sEH act -5, LYP act 4, LYP inh 2 -7 and sEH inh 4.
Screening O=C(CCNS(=O)(=O)c1cccs1)Nc1nccs1 returned LYP act 6, LYP inh 2 -8 and Measles CPE 6.
Screening Cc1cc(N2C(=O)C3CC=CCC3C2=O)cc(C)c1Br (stereo unspecified) returned sEH act -1, LYP act 4, LYP inh 2 -6, Measles CPE 4 and sEH inh -1.
Cc1c(/C=C/C(=O)c2ccc(O)cc2)cnn1C was read as Measles CPE 42*.
For COc1cc(C2NC(=S)NC(O)(C(F)(F)F)C2C(=O)c2cccs2)cc(OC)c1O (stereo unspecified) the results were Measles CPE 32*.
Screening COc1cccc(NC(=S)N(CCCN2CCOCC2)Cc2cn(C)c3ccccc23)c1 returned Measles CPE 11.
Screening CC1(C)CC(=O)C2=C(C1)NC(=O)CC2c1cc(F)ccc1F (stereo unspecified) returned sEH act -2, LYP act 7, LYP inh 2 -8, Measles CPE 28 and sEH inh 2.
Screening CCCCCOC(=O)C1C(c2ccccc2)C(C(=O)O)C1c1ccccc1 (stereo unspecified) returned Measles CPE 10.
`Cc1ccc(OCCn2cnc3ccccc3c2=O)c([N+](=O)[O-])c1` gave Measles CPE 4.
For CCOC(=O)CC(=O)Nc1ccc(Br)cc1C(=O)O the results were sEH act 4, LYP act 2, LYP inh 2 -3, Measles CPE 20 and sEH inh -3.
CC(CC1CC(C)(C)OC1=O)C(=O)Nc1ccc([N+](=O)[O-])cc1 (stereo unspecified) was read as Measles CPE 26.
COc1cc(NC(=O)CCCc2c[nH]c3ccccc23)cc(OC)c1 was read as Measles CPE 3.
CC(=O)N1C(O)CC(C)N1c1ccccc1 (stereo unspecified) was read as Measles CPE 4.
For O=C(OCC(=O)N1CCN(c2ccccc2)CC1)c1cccc(Cl)c1 the results were sEH act 7, LYP act 1, LYP inh 2 1, Measles CPE 8 and sEH inh -5.
For COc1ccc(S(=O)(=O)N2CC3CCCN3c3cc(C(F)(F)F)ccc32)cc1 (stereo unspecified) the results were sEH act 4, LYP act -22, LYP inh 2 25*, Measles CPE 7 and sEH inh -2.
CCCCn1c(SCC(=O)Nc2nnc(CC)s2)nc2ccccc2c1=O was read as Measles CPE 32*.
Screening COc1ccc(CC(=O)Nc2nc(-c3cccnc3)cs2)cc1 returned Measles CPE 35*.
Screening O=C1NC(c2ccccc2)C(C(=O)c2cccs2)C(O)(C(F)(F)F)N1 (stereo unspecified) returned sEH act 8, LYP act 0, LYP inh 2 4, Measles CPE 3 and sEH inh -8.
`Cc1noc(C)c1S(=O)(=O)N1CCCC(C(=O)NCCC2=CCCCC2)C1` (stereo unspecified) gave sEH act -70, LYP act -10, LYP inh 2 9, Measles CPE 1 and sEH inh 71.
Cc1ccccc1Nc1nc2ccccc2s1 was read as Measles CPE 43*.
CCN(C(=O)CN1CCN(S(=O)(=O)c2cc(Cl)ccc2Cl)CC1)c1c(N)n(Cc2ccccc2)c(=O)[nH]c1=O was read as Measles CPE 30*.
For Cc1noc(/C=C/N(C)C)c1S(=O)(=O)N1CCCC(C(=O)NCCC2=CCCCC2)C1 (stereo unspecified) the results were sEH act -88, LYP act -1, LYP inh 2 -1 and sEH inh 88*.
Screening CC(=O)N1C(=O)c2cccc3cccc(c23)C(=O)N1C(C)=O returned sEH act 4, LYP act 1, LYP inh 2 -7, Measles CPE 54* and sEH inh -1.
CC1(C)Cc2c(c(-c3ccccc3Cl)[nH]c(=O)c2C#N)CO1 was read as sEH act 9, LYP act -1, LYP inh 2 -2, Measles CPE 28* and sEH inh -8.
`OCc1nc2ccccc2n1CC(O)COc1ccccc1` (stereo unspecified) gave sEH act 10, LYP act 4, LYP inh 2 -7, Measles CPE 29* and sEH inh -10.
Screening COc1cc2c(cc1OC)C(c1ccc3c(c1)OCO3)C1=C(CC(C)(C)CC1=O)N2 (stereo unspecified) returned sEH act 7, LYP act 6, LYP inh 2 -8, Measles CPE 25* and sEH inh -7.
Screening COc1ccc(OC)c(/C=C(\NC(=O)c2ccccc2)C(=O)N/N=C/c2ccc(C)s2)c1 returned sEH act -1, LYP act 3, LYP inh 2 -1, Measles CPE 35* and sEH inh 2.
